Data: the supplement of paper PMC8975748
Where a name gives a salt, the structure may show the parent alone. ± gives the standard deviation of the averaged measurements.

How the values were obtained:
[1] = tested on: Saccharomyces cerevisiae BY4741 SeMeCo community; assay: mean cell size (pixel area) (pixels); higher = larger cells; settings: 10 µM; 24 h; SM minimal medium
Outline: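 The test system was a fluorescent Saccharomyces cerevisiae BY4741 community with four plasmids, each restoring one auxotrophy and carrying a fluorescent marker. Cells were grown for 24 h in SM medium with drug at a final 10 µM in 384-well plates, then fixed with paraformaldehyde and imaged by automated confocal microscopy for Harmony analysis of mean cell pixel area per well. Values represent the average of 3 replicates. Same SeMeCo high-content imaging drug screen: Selleck FDA-approved drugs at 10 µM, 24 h in SM medium, 384-well plates, 3 replicates.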

[2] = tested on: Saccharomyces cerevisiae BY4741 SeMeCo community; assay: z-score of prototroph abundance vs DMSO median; higher = larger share of this subpopulation than in DMSO controls; settings: 10 µM; 24 h; SM minimal medium; subpopulation (auxotrophy): Prototroph
Outline: (§1)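 A community of Saccharomyces cerevisiae BY4741 was built from four plasmids that each restored one auxotrophy and encoded a distinct fluorescent protein. Pre-grown overnight to OD600 1.0 and diluted to 0.3, it was dispensed at 70 µl into 384-well plates acoustically predosed with library drugs for a final 10 µM, and grown 24 h in minimal SM medium. Cells were then paraformaldehyde-fixed and imaged by automated confocal microscopy. Thresholds and autofluorescence correction came from single-auxotroph fluorescent strains, and each subpopulation's abundance was scored as a z-score relative to the vehicle-well median.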

[3] = tested on: Saccharomyces cerevisiae BY4741 SeMeCo community; assay: z-score of subpopulation abundance vs DMSO median, subpopulation auxotrophic for M; higher = larger share of this subpopulation than in DMSO controls; settings: 10 µM; 24 h; SM minimal medium; subpopulation (auxotrophy): M
Outline: as §1

[4] = tested on: Saccharomyces cerevisiae BY4741 SeMeCo community; assay: z-score of subpopulation abundance vs DMSO median, subpopulation auxotrophic for L; higher = larger share of this subpopulation than in DMSO controls; settings: 10 µM; 24 h; SM minimal medium; subpopulation (auxotrophy): L
Outline: as §1

[5] = tested on: Saccharomyces cerevisiae BY4741 SeMeCo community; assay: z-score of subpopulation abundance vs DMSO median, subpopulation auxotrophic for U; higher = larger share of this subpopulation than in DMSO controls; settings: 10 µM; 24 h; SM minimal medium; subpopulation (auxotrophy): U
Outline: as §1

[6] = tested on: Saccharomyces cerevisiae BY4741 SeMeCo community; assay: z-score of subpopulation abundance vs DMSO median, subpopulation auxotrophic for H; higher = larger share of this subpopulation than in DMSO controls; settings: 10 µM; 24 h; SM minimal medium; subpopulation (auxotrophy): H
Outline: as §1

[7] = tested on: Saccharomyces cerevisiae BY4741 SeMeCo community; assay: z-score of subpopulation abundance vs DMSO median, subpopulation auxotrophic for LU; higher = larger share of this subpopulation than in DMSO controls; settings: 10 µM; 24 h; SM minimal medium; subpopulation (auxotrophy): LU
Outline: as §1

[8] = tested on: Saccharomyces cerevisiae BY4741 SeMeCo community; assay: z-score of subpopulation abundance vs DMSO median, subpopulation auxotrophic for LM; higher = larger share of this subpopulation than in DMSO controls; settings: 10 µM; 24 h; SM minimal medium; subpopulation (auxotrophy): LM
Outline: as §1

[9] = tested on: Saccharomyces cerevisiae BY4741 SeMeCo community; assay: z-score of subpopulation abundance vs DMSO median, subpopulation auxotrophic for HM; higher = larger share of this subpopulation than in DMSO controls; settings: 10 µM; 24 h; SM minimal medium; subpopulation (auxotrophy): HM
Outline: as §1

[10] = tested on: Saccharomyces cerevisiae BY4741 SeMeCo community; assay: z-score of subpopulation abundance vs DMSO median, subpopulation auxotrophic for HU; higher = larger share of this subpopulation than in DMSO controls; settings: 10 µM; 24 h; SM minimal medium; subpopulation (auxotrophy): HU
Outline: as §1

[11] = tested on: Saccharomyces cerevisiae BY4741 SeMeCo community; assay: z-score of subpopulation abundance vs DMSO median, subpopulation auxotrophic for UM; higher = larger share of this subpopulation than in DMSO controls; settings: 10 µM; 24 h; SM minimal medium; subpopulation (auxotrophy): UM
Outline: as §1

[12] = tested on: Saccharomyces cerevisiae BY4741 SeMeCo community; assay: z-score of subpopulation abundance vs DMSO median, subpopulation auxotrophic for HL; higher = larger share of this subpopulation than in DMSO controls; settings: 10 µM; 24 h; SM minimal medium; subpopulation (auxotrophy): HL
Outline: as §1

[13] = tested on: Saccharomyces cerevisiae BY4741 SeMeCo community; assay: z-score of subpopulation abundance vs DMSO median, subpopulation auxotrophic for HLM; higher = larger share of this subpopulation than in DMSO controls; settings: 10 µM; 24 h; SM minimal medium; subpopulation (auxotrophy): HLM
Outline: as §1

[14] = tested on: Saccharomyces cerevisiae BY4741 SeMeCo community; assay: z-score of subpopulation abundance vs DMSO median, subpopulation auxotrophic for HUM; higher = larger share of this subpopulation than in DMSO controls; settings: 10 µM; 24 h; SM minimal medium; subpopulation (auxotrophy): HUM
Outline: as §1

[15] = tested on: Saccharomyces cerevisiae BY4741 SeMeCo community; assay: z-score of subpopulation abundance vs DMSO median, subpopulation auxotrophic for LUM; higher = larger share of this subpopulation than in DMSO controls; settings: 10 µM; 24 h; SM minimal medium; subpopulation (auxotrophy): LUM
Outline: as §1

[16] = tested on: Saccharomyces cerevisiae BY4741 SeMeCo community; assay: z-score of subpopulation abundance vs DMSO median, subpopulation auxotrophic for HLUM; higher = larger share of this subpopulation than in DMSO controls; settings: 10 µM; 24 h; SM minimal medium; subpopulation (auxotrophy): HLUM
Outline: as §1

[17] = tested on: Saccharomyces cerevisiae BY4741 SeMeCo community; assay: z-score of subpopulation abundance vs DMSO median, subpopulation auxotrophic for HLU; higher = larger share of this subpopulation than in DMSO controls; settings: 10 µM; 24 h; SM minimal medium; subpopulation (auxotrophy): HLU
Outline: as §1

Row | SMILES | mean cell size [1] | z-score of prototroph abundance [2] | z-score of subpopulation abundance [3] | z-score of subpopulation abundance [4] | z-score of subpopulation abundance [5] | z-score of subpopulation abundance [6] | z-score of subpopulation abundance [7] | z-score of subpopulation abundance [8] | z-score of subpopulation abundance [9] | z-score of subpopulation abundance [10] | z-score of subpopulation abundance [11] | z-score of subpopulation abundance [12] | z-score of subpopulation abundance [13] | z-score of subpopulation abundance [14] | z-score of subpopulation abundance [15] | z-score of subpopulation abundance [16] | z-score of subpopulation abundance [17]
1 | CC1=C[C@H]2C(=O)O[C@H]3C[C@@H](C/C=C(\C)C[C@@H](C)/C=C/C=C4\CO[C@H](/C1=N\O)[C@@]42O)O[C@@]1(CC[C@H](C)[C@@H](C)O1)C3.CC[C@H]1O[C@]2(CC[C@@H]1C)C[C@@H]1C[C@@H](C/C=C(\C)C[C@@H](C)/C=C/C=C3\CO[C@@H]4/C(=N\O)C(C)=C[C@@H](C(=O)O1)[C@]34O)O2 [Milbemycin Oxime] | 12.36 ± 0.099 | 0.31 | -1.4 | 0.14 | -0.74 | 2.17 | -0.7 | -0.44 | 0.15 | 0.42 | -1.12 | 1.42 | -0.22 | 0.03 | -0.87 | -0.41 | 
2 | Cc1onc(-c2ccccc2Cl)c1C(=O)N[C@@H]1C(=O)N2[C@@H]1SC(C)(C)[C@@H]2C(=O)O [Cloxacillin Sodium] | 12.44 ± 0.058 | -1.62 | 0.44 | 0.15 | 0.9 | -0.29 | 0.4 | 0.63 | -0.01 | 0.86 | 1.46 |  | 0.97 | 2.07 | 1.65 | 1.38 | 
3 | CCCCCOc1ccccc1/C(=C\SC)n1ccnc1 [Neticonazole Hydrochloride] | 11.8 ± 0.13 |  |  | -1.5 | -1.45 | 16.5 |  | -1.01 | 3.53 | 6.23 | 14.5 | 4.4 | 23.8 | 6.29 | 3.33 | 13 | 2.52
4 | CC1CCc2cc(F)cc3c(=O)c(C(=O)O)cn1c23 (stereo unspecified) [Flumequine] | 12.3 ± 0.18 | 1.18 | -1.12 | -0.69 | 0.29 |  | -0.58 | -1.29 | -1.42 | 0.37 |  | -0.81 | -0.73 | -0.88 |  | 0.55 | 
5 | COc1cc(C(C)=O)ccc1OCCCN1CCC(c2noc3cc(F)ccc23)CC1 [Iloperidone] | 12.4 ± 0.16 | -0.06 | 0.33 | 0.2 | -0.16 | 0.05 | -0.41 | 0.71 | 0.05 | -0.38 |  |  | 0.44 | -0.98 | 0.9 | -0.49 | 
6 | COc1ccc(NS(=O)(=O)c2ccc(N)cc2)nn1 [Sulfamethoxypyridazine] | 12.2 ± 0.35 | 0.98 | -0.66 | -0.07 | 0.12 | -0.64 | -0.73 | -0.89 | -0.15 | -0.08 |  |  | -1.06 | -0.17 | -0.72 | -0.55 | 
7 | Cc1c(Nc2ncccc2C(=O)O)cccc1C(F)(F)F [Flunixin Meglumin] |  | 0.11 |  | -1.33 | 0.63 |  |  | -1.23 | -0.07 | -0.19 | 0.51 | -0.74 | -0.58 |  | -0.14 | 0 | -1
8 | C/C=C1\[C@H]2C=C(C)C[C@]1(N)c1ccc(=O)[nH]c1C2 [(-)-Huperzine A (HupA)] |  | 0.12 |  |  | 0.2 | -1.16 | -0.37 |  | 0.12 | -0.26 |  | -1.26 | -0.61 |  | -0.73 | -0.57 | -0.57
9 | CN(C)CC(c1ccc(O)cc1)C1(O)CCCCC1 (stereo unspecified) [Desvenlafaxine] | 12.4 ± 0.27 | 0.76 | -0.95 | -0.35 | 0.57 |  | -0.16 | -0.57 | -1.06 | -0.26 | -0.37 | -0.75 | -0.85 | -0.85 | -0.64 | -0.91 | 
10 | CC[C@H](C)C(=O)O[C@H]1C[C@@H](C)C=C2C=C[C@H](C)[C@H](CC[C@@H]3C[C@@H](O)CC(=O)O3)[C@H]21 [Lovastatin] | 11.9 ± 0.13 |  |  | -0.96 | 0.87 | -0.06 |  | -0.13 |  | 0.59 |  |  |  | 1.12 |  | 0.35 | 0.37
11 | OCCN(CCO)c1nc(N2CCCCC2)c2nc(N(CCO)CCO)nc(N3CCCCC3)c2n1 [Dipyridamole] | 12.5 ± 0.14 | 1.3 | 5.88 | 4.21 | -6.98 | 3.18 | -7.03 |  | 6.49 |  | -8.15 | 6.01 | 11.4 | -6.13 | -4.38 |  | 
12 | C[C@]12CC[C@@H]3c4ccc(O)cc4CC[C@H]3[C@@H]1CC[C@@H]2OC(=O)CCC1CCCC1 [Estradiol Cypionate] | 12.4 ± 0.13 | -0.3 | -0.43 | -0.23 | 0.71 | -0.04 | 0.17 |  | -0.34 | 0.6 | 0.45 | -0.29 | 0.33 | 1.22 | 0.29 | 0.52 | 
13 | Cc1ccc(Sc2ccccc2N2CCNCC2)c(C)c1 | 12.22 ± 0.086 | 0.66 | -0.9 | -0.27 | -0.43 | -0.02 | -0.09 | -0.55 |  | -0.76 | -0.97 | -0.11 | -0.35 | -0.46 | -0.73 | -0.16 | 
14 | CC[C@H]1OC(=O)[C@H](C)[C@@H](O[C@H]2C[C@@](C)(OC)[C@@H](O)[C@H](C)O2)[C@H](C)[C@@H](O[C@@H]2O[C@H](C)C[C@H](N(C)C)[C@H]2O)[C@](C)(O)C[C@@H](C)CN(C)[C@H](C)[C@@H](O)[C@]1(C)O [Azithromycin Dihydrate] | 12.5 ± 0.38 | -0.48 | 0.58 | 0.09 | -0.03 | 0.7 | -0.14 |  | 0.39 | -0.53 | 0.16 | 0.05 | 0.07 | 0.97 | -0.75 | -0.18 | 
15 | COc1ccc(C2CNC(=O)C2)cc1OC1CCCC1 (stereo unspecified) [Rolipram] | 12.4 ± 0.3 | 0.66 | 0.33 | -0.37 | -0.09 |  | -0.29 | 0.28 | -0.73 | -0.85 | -0.35 | -0.38 | -1.22 | -0.22 | -0.59 |  | 
16 | O=C(Nc1ccc(Oc2ccc(Cl)cc2)c(Cl)c1)c1cc(I)cc(I)c1O [Rafoxanide] |  | 0.24 | -0.29 | 1.02 |  | 1.91 | -0.7 |  | 0.8 | -0.5 |  | 1.29 | 0.01 | 0.54 | -0.08 |  | 
